# Values joined by “and” are separate entries in the source; they are usually repeats but may differ in a detail not shown here. Equal values may be shown once. Records with an inconclusive call do not appear. Entries that show only a call come without a potency. More than one record can exist for a structure, and the calls need not agree. Active and inactive are the calls of the source. Unless noted, calls come from the whole dose curve; as a rule, active = well fitted curve in the direction sought with a large enough effect in the repeat runs; inconclusive = weak or mixed curves; inactive = no such curve, though single readings can be large; an effect the other way counts as inactive or inconclusive.
# Assays:
# [1] = qHTS assay for small molecule agonists of the p53 signaling pathway (AID 651631; calls by dose curve; note: nearly all actives have a fitted effect of over 15% in size; note: potency is the fitted concentration of half-maximal effect)
# Method in brief: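 We treat p53RE-bla HCT-116 cells with compounds for 16 h at 37 °C, add LiveBLAzer B/G FRET substrate for 2 h at room temperature, and measure fluorescence intensity.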
# [2] = qHTS assay for small molecules that induce genotoxicity in human embryonic kidney cells expressing luciferase-tagged ATAD5 (AID 651632); note: nearly all actives have a fitted effect of over 15% in size
# Method in brief: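 Cells were seeded at 2,000 per well, dosed with compound, and incubated 16 hr at 37C in 5% CO2. Luciferase activity was then quantified after a 30 min room-temperature incubation with Amplite.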
# [3] = qHTS assay for small molecule agonists of the p53 signaling pathway - cell viability (AID 651633; calls by dose curve; note: nearly all actives have a fitted effect of over 30% in size; note: potency is the fitted concentration of half-maximal effect)
# Method in brief: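 p53RE-bla cells, seeded at 4,000 per well and rested 5 h at 37 C/5% CO2, received compounds in DMSO for 16 h at 37 C. CellTiter-Glo was then added, and luminescence was read after 30 min at room temperature to gauge cytotoxicity.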
# [4] = qHTS assay for small molecules that induce genotoxicity in human embryonic kidney cells expressing luciferase-tagged ATAD5 - cell viability (AID 651634; calls by dose curve; note: nearly all actives have a fitted effect of over 25% in size)
# Method in brief: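 Cells (HEK293T, luciferase-tagged ATAD5) are seeded at 2,000 per well, dosed with compound or DMSO vehicle, and incubated 15.5 hr at 37C and 5% CO2. CellTiter-Fluor is added for 30 min before fluorescence is measured.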
# [5] = qHTS assay for small molecule disruptors of the mitochondrial membrane potential - cell viability (AID 720634; calls by dose curve;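 note: human HepG2 liver cancer cells; series mostly up to about 83 µM; nearly all actives have a fitted effect of over 20% in size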)
# Method in brief: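 Cytotoxicity was measured by ATP quantitation in HepG2 wells that had first been treated with compound for 1 hr and stained with m-MPI dye; CellTiter-Glo incubation was 30 min at room temperature.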
# [6] = qHTS assay to test for compound auto fluorescence at 590 nm (red) in HepG2 cells (AID 720674)
# Method in brief: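 Intrinsic compound fluorescence in the red window (Ex/Em 540/590 nm) is measured in attached HepG2 cells exposed for 1 hr, DMSO vehicle as baseline, benchmarked to Rose Bengal sodium.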
# [7] = qHTS assay to test for compound auto fluorescence at 535 nm (green) in HepG2 cells (AID 720675)
# [8] = qHTS assay to test for compound auto fluorescence at 460 nm (blue) in HEK293 cells (AID 720678)
# Method in brief: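 Blue read-out at excitation 405 nm and emission 460 nm follows overnight compound exposure of HEK293 cells at 37C in 5% CO2. Activity is given as auto fluorescence equivalency to triamterene.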
# [9] = qHTS assay to test for compound auto fluorescence at 590 nm (red) in HEK293 cells (AID 720679)
# Method in brief: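 Red channel, Ex/Em 540/590nm; signal expressed as equivalency to Rose Bengal sodium. HEK293, 2,000 cells/well, 10% dialyzed FBS; 23 nL compound pinned after 4-5 hr attachment; overnight 37C/5% CO2 before reading.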
# [10] = qHTS assay to test for compound auto fluorescence at 460 nm (blue) in HEK293 cell free culture (AID 720681)
# Method in brief: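 Test compounds were pinned into cell-free culture medium (DMEM with 10% FBS) and fluorescence was read directly at Ex/Em 405/460 nm. Signals were expressed as fluorescence equivalents of triamterene, with DMSO vehicle as control.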
# [11] = qHTS assay to test for compound auto fluorescence at 535 nm (green) in HEK293 cell free culture (AID 720682)
# Method in brief: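 Green-channel intensity (Ex/Em 485/535 nm) was recorded from compound-treated wells containing only DMEM with 10% FBS. Fluorescein provided the equivalency standard.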
# [12] = qHTS assay to test for compound auto fluorescence at 590 nm (red) in HEK293 cell free culture (AID 720683)
# Method in brief: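 Tox21 10K library compounds were pinned into cell-free DMEM with 10% FBS and fluorescence was read at excitation 540 nm. Activity is expressed as Rose Bengal sodium equivalency.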
# [13] = qHTS assay to test for compound auto fluorescence at 590 nm (red) in HepG2 cell free culture (AID 720684)
# Method in brief: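 Readout: intrinsic compound fluorescence at 590 nm emission after 540 nm excitation, scaled to Rose Bengal sodium. Matrix was cell-free MEM with 10% FBS; DMSO vehicle wells served as control.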
# [14] = qHTS assay to test for compound auto fluorescence at 460 nm (blue) in HepG2 cell free culture (AID 720685)
# Method in brief: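 Cell-free plates of MEM plus 10% FBS received 23 nL compound or DMSO vehicle; blue-channel (405/460 nm) intensity scored against triamterene as reference fluorophore.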
# [15] = qHTS assay to test for compound auto fluorescence at 535 nm (green) in HepG2 cell free culture (AID 720686)
# [16] = qHTS assay to test for compound auto fluorescence at 460 nm (blue) in HepG2 cells (AID 720687)
# Method in brief: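 Cells (2,000/well in MEM with 10% FBS) attached overnight at 37 C, then were exposed to compound or DMSO for 1 hr at 37 C, 5% CO2. Fluorescence read at Ex/Em 405/460 nm, expressed as triamterene-equivalent signal.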
# [17] = qHTS assay for small molecule disruptors of the mitochondrial membrane potential (AID 720635); note: potency is the fitted concentration of half-maximal effect
# Method in brief: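 HepG2 cells (2,000/well) attached overnight at 37C, then took compound for 1 hr at 37C, 5% CO2. Mito-MPS dye was added for 30 min; fluorescence was read at 490/535 nm (monomers) and 540/590 nm (aggregates).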
# [18] = qHTS assay to test for compound auto fluorescence at 535 nm (green) in HEK293 cells (AID 720680)
# [19] = target: Glucocorticoid receptor (Homo sapiens) (UniProt P04150); assay: qHTS assay to identify small molecule agonists of the glucocorticoid receptor (GR) signaling pathway (AID 720691; active = well fitted activation curve with a large enough effect in the signal ratio in the repeat runs, not every such curve was filed as active; the % refers to the signal ratio; note: potency is the fitted concentration of half-maximal effect)
# Method in brief: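 Steps: seed GR-bla HeLa cells, incubate 4 h at 37 C/5% CO2; pin-transfer DMSO-dissolved compounds; incubate 18 h at 37 C; add LiveBLAzer B/G FRET substrate; after 2 h at room temperature, measure fluorescence.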
# [20] = target: Glucocorticoid receptor (Homo sapiens) (UniProt P04150); assay: qHTS assay to identify small molecule antagonists of the glucocorticoid receptor (GR) signaling pathway (AID 720692; active = well fitted inhibition curve with a large enough effect in the signal ratio in the repeat runs, not every such curve was filed as active; the % refers to the signal ratio)
# Method in brief: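 Antagonism was scored as loss of dexamethasone-driven (5 nM final) reporter signal in HeLa cells bearing a glucocorticoid response element–beta-lactamase construct, after 18 h compound exposure at 37 C and 2 h FRET substrate loading.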
# Chain of Glucocorticoid receptor (Homo sapiens) (P04150 whole entry, looked up): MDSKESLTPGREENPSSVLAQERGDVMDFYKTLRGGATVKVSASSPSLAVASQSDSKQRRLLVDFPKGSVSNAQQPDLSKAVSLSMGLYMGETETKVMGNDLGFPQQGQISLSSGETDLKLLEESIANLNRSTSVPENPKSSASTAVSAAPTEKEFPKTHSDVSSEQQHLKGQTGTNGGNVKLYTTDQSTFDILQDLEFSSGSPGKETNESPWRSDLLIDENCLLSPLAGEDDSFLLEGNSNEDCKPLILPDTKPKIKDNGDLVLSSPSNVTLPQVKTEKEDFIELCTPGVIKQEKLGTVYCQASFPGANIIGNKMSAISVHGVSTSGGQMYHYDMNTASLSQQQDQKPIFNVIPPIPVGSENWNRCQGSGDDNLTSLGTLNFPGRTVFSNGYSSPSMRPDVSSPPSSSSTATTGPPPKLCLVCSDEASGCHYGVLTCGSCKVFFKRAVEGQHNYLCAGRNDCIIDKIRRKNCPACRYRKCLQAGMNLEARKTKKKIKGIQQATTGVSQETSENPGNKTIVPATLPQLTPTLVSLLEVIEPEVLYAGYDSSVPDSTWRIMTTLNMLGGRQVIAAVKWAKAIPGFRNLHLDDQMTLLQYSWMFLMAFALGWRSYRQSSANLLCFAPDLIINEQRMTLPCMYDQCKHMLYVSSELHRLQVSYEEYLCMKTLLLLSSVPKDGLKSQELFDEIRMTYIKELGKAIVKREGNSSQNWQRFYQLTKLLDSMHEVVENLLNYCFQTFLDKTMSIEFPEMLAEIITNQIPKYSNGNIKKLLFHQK
compound,measurement,setting,value
OCCO,Potency,[1],inactive
same,Potency,[2],inactive
same,Potency,[3],inactive
same,Potency,[4],inactive
same,Potency,[5],inactive
same,Potency,[6],inactive
same,Potency,[7],inactive
same,outcome,[8],inactive
same,Potency,[9],inactive
same,outcome,[10],inactive
same,Potency,[11],inactive
same,Potency,[12],inactive
same,Potency,[13],inactive
same,outcome,[14],inactive
same,Potency,[15],inactive
same,outcome,[16],inactive
O=C(c1ccccc1)c1ccc(O)cc1O,Potency,[1],inactive
same,Potency,[2],inactive
same,Potency,[3],inactive
same,Potency,[4],inactive
same,Potency,[17],27.8 µM (active) and 61.1 µM (active)
same,Potency,[6],inactive
same,outcome,[8],inactive
same,Potency,[9],inactive
same,Potency,[18],inactive
same,outcome,[10],inactive
same,Potency,[11],inactive
same,Potency,[12],inactive
same,Potency,[13],inactive
same,outcome,[14],inactive
same,Potency,[15],inactive
same,outcome,[16],inactive
same,Potency,[19],inactive
same,Potency,[20],inactive
OC(CCl)CCl,Potency,[1],inactive
same,Potency,[2],inactive
same,Potency,[3],inactive
same,Potency,[4],inactive
same,Potency,[5],inactive
same,Potency,[6],inactive
same,Potency,[7],inactive
same,outcome,[8],inactive
same,Potency,[9],inactive
same,outcome,[10],inactive
same,Potency,[11],inactive
same,Potency,[12],inactive
same,Potency,[13],inactive
same,outcome,[14],inactive
same,Potency,[15],inactive
same,outcome,[16],inactive
same,Potency,[19],inactive
same,Potency,[20],inactive
CCCCNS(=O)(=O)c1ccccc1,Potency,[1],inactive
same,Potency,[2],inactive
same,Potency,[3],inactive
same,Potency,[4],inactive
same,Potency,[5],inactive
same,Potency,[7],inactive
same,outcome,[8],inactive
same,Potency,[9],inactive
same,Potency,[18],inactive
same,outcome,[10],inactive
same,Potency,[11],inactive
same,Potency,[13],inactive
same,outcome,[14],inactive
same,Potency,[15],inactive
same,outcome,[16],inactive
same,Potency,[19],inactive
same,Potency,[20],inactive
c1ccc2c(c1)c1cccc3ccc4cccc2c4c31,Potency,[1],60.7 µM (active)
same,Potency,[2],inactive
same,Potency,[3],3.04 µM (active) and inactive
same,Potency,[4],inactive
same,Potency,[5],inactive
same,Potency,[6],inactive
same,Potency,[7],inactive
same,outcome,[8],inactive
same,Potency,[9],inactive
same,Potency,[18],inactive
same,outcome,[10],inactive
same,Potency,[12],inactive
same,Potency,[13],inactive
same,outcome,[14],inactive
same,Potency,[15],inactive
same,outcome,[16],inactive
same,Potency,[19],48.6 µM (active) and inactive
same,Potency,[20],inactive
O=Cc1ccccc1O,Potency,[1],inactive
same,Potency,[2],inactive
same,Potency,[3],inactive
same,Potency,[4],inactive
same,Potency,[5],inactive
same,Potency,[17],inactive
same,Potency,[6],inactive
same,outcome,[8],inactive
same,Potency,[18],inactive
same,outcome,[10],inactive
same,Potency,[11],inactive
same,Potency,[12],inactive
same,Potency,[13],inactive
same,outcome,[14],inactive
same,Potency,[15],inactive
same,outcome,[16],inactive
same,Potency,[19],inactive
same,Potency,[20],inactive
CN(C)c1nc(N(C)C)nc(N(C)C)n1,Potency,[1],inactive
same,Potency,[2],inactive
same,Potency,[3],inactive
same,Potency,[4],inactive
same,Potency,[5],inactive
same,Potency,[17],inactive
same,"fluorescence, relative to Rose Bengal",[6],0.105% [at 18.6 µM] (inactive) and 0.0838% [at 3.72 µM] (inactive)
same,"fluorescence, % of fluorescein control",[7],-0.0062% [at 18.6 µM] (inactive) and 0.0151% [at 3.72 µM] (inactive)
same,"fluorescence, % of triamterene",[8],0.0425% [at 18.6 µM] (inactive) and 0.0657% [at 3.72 µM] (inactive)
same,"fluorescence, % of fluorescent control",[9],0.0163% [at 18.6 µM] (inactive) and 0.505% [at 3.72 µM] (inactive)
same,"fluorescence, % of fluorescent control",[10],0.0543% [at 18.6 µM] (inactive) and 0.0026% [at 3.72 µM] (inactive)
same,"fluorescence, % of fluorescent control",[12],-0.0465% [at 18.6 µM] (inactive) and -0.254% [at 3.72 µM] (inactive)
same,"fluorescence, % of Rose Bengal",[13],0.0258% [at 18.6 µM] (inactive) and 0.364% [at 3.72 µM] (inactive)
same,"fluorescence, % of fluorescent control",[14],0.0368% [at 18.6 µM] (inactive) and -0.0793% [at 3.72 µM] (inactive)
same,"fluorescence, % of fluorescein control",[15],-0.0261% [at 18.6 µM] (inactive) and -0.0181% [at 3.72 µM] (inactive)
same,"fluorescence, % of fluorescent control",[16],0.0942% [at 18.6 µM] (inactive) and -0.004% [at 3.72 µM] (inactive)
same,Potency,[19],inactive
same,Potency,[20],inactive

# From PubChem BioAssay (Tox21)
